This is part of a sample that, as a whole, favours compounds with a hit. Of some 83,000 tested, about 20% had one in any assay.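 Testing used 96-well plates and a 48-hour single-concentration exposure. Example: -40 means 40% of the starting cells died.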 Calls of active or inactive are those of the source. The calls were made as follows: active = growth percent below 10; inactive = the rest.
Experiments:
Test in all cases: NCI-60 one-dose screen, 48 h (100 = growth as untreated, 0 = no growth, -100 = all killed)
Conditions in all cases: 10 µM unless noted
SR leukemia = test system: SR leukemia
RPMI-8226 leukemia = test system: RPMI-8226 leukemia
OVCAR-8 ovarian = test system: OVCAR-8 ovarian
OVCAR-5 ovarian = test system: OVCAR-5 ovarian
OVCAR-4 ovarian = test system: OVCAR-4 ovarian
IGROV1 ovarian = test system: IGROV1 ovarian
OVCAR-3 ovarian = test system: OVCAR-3 ovarian
HS 578T breast = test system: HS 578T breast
NCI/ADR-RES ovarian = test system: NCI/ADR-RES ovarian
T-47D breast = test system: T-47D breast
BT-549 breast = test system: BT-549 breast
MDA-MB-435 melanoma = test system: MDA-MB-435 melanoma
SW-620 colon = test system: SW-620 colon
MCF7 breast = test system: MCF7 breast
HCT-116 colon = test system: HCT-116 colon
HCC-2998 colon = test system: HCC-2998 colon
KM12 colon = test system: KM12 colon
SK-OV-3 ovarian = test system: SK-OV-3 ovarian

Measured: growth

C[C@H](NC(=O)c1snnc1C1CC1)c1c(F)cccc1Cl
inactive: SR leukemia 149% | RPMI-8226 leukemia 130% | OVCAR-8 ovarian 104% | OVCAR-5 ovarian 115% | OVCAR-4 ovarian 110% | IGROV1 ovarian 113% | OVCAR-3 ovarian 114% | HS 578T breast 100% | NCI/ADR-RES ovarian 97.8% | T-47D breast 258% | BT-549 breast 139% | MDA-MB-435 melanoma 106% | SW-620 colon 106% | MCF7 breast 98.7% | HCT-116 colon 122% | HCC-2998 colon 95.7% | KM12 colon 114%

CCOc1cc(/C=N\NC(=O)C[N+](C)(C)C)ccc1O
inactive: SR leukemia 14.3% | RPMI-8226 leukemia 94% | OVCAR-8 ovarian 113% | OVCAR-5 ovarian 101% | SK-OV-3 ovarian 105% | IGROV1 ovarian 118% | OVCAR-3 ovarian 116% | HS 578T breast 117% | NCI/ADR-RES ovarian 103% | T-47D breast 94.1% | BT-549 breast 117% | MDA-MB-435 melanoma 109% | SW-620 colon 110% | MCF7 breast 105% | HCT-116 colon 111% | HCC-2998 colon 104% | KM12 colon 109%

Clc1ccc(-c2cnc3c(-c4ccnc(N5CCNCC5)c4)cnn3c2)cc1
inactive: SK-OV-3 ovarian 85.2% | BT-549 breast 78.1%
active: SR leukemia -0.57% | RPMI-8226 leukemia -39% | OVCAR-8 ovarian 1.08% | OVCAR-5 ovarian -21.2% | OVCAR-4 ovarian -60.9% | OVCAR-3 ovarian -14.6% | HS 578T breast -32% | NCI/ADR-RES ovarian -0.0998% | T-47D breast -55.6% | MDA-MB-435 melanoma -51.1% | SW-620 colon -50.4% | MCF7 breast -63.4% | HCT-116 colon -68.3% | HCC-2998 colon -43% | KM12 colon -3.73%

Cc1ccc(OC2=C(C#N)C(=N)N3C(=NN2)Sc2c(C)ccc(C)c23)cc1
inactive: SR leukemia 98.2% | RPMI-8226 leukemia 105% | OVCAR-8 ovarian 104% | OVCAR-5 ovarian 128% | SK-OV-3 ovarian 96.2% | IGROV1 ovarian 87.7% | OVCAR-3 ovarian 117% | HS 578T breast 107% | NCI/ADR-RES ovarian 101% | T-47D breast 84.8% | BT-549 breast 105% | MDA-MB-435 melanoma 106% | SW-620 colon 102% | MCF7 breast 91% | HCT-116 colon 106% | HCC-2998 colon 106% | KM12 colon 106%

C(=Nc1ccc(-c2ccc(N=Cc3ccccc3)cc2)cc1)c1ccccc1
inactive: SR leukemia 86.3% | RPMI-8226 leukemia 103% | OVCAR-8 ovarian 109% | OVCAR-5 ovarian 116% | SK-OV-3 ovarian 103% | IGROV1 ovarian 87.6% | OVCAR-3 ovarian 111% | HS 578T breast 82.1% | NCI/ADR-RES ovarian 101% | T-47D breast 107% | MDA-MB-435 melanoma 107% | SW-620 colon 106% | MCF7 breast 89.9% | HCT-116 colon 100% | HCC-2998 colon 110% | KM12 colon 107%

Cc1ccc(C)c(NC(=O)c2sc3c(=O)[nH]cnc3c2C)c1
active: MDA-MB-435 melanoma -36%
inactive: SR leukemia 15.8% | RPMI-8226 leukemia 87.7% | OVCAR-8 ovarian 98.2% | OVCAR-5 ovarian 127% | SK-OV-3 ovarian 101% | IGROV1 ovarian 79.8% | OVCAR-3 ovarian 70.7% | HS 578T breast 78.9% | NCI/ADR-RES ovarian 58% | T-47D breast 86.9% | BT-549 breast 80.2% | SW-620 colon 42.8% | MCF7 breast 62.8% | HCT-116 colon 68.3% | HCC-2998 colon 87.7% | KM12 colon 46.2%

COc1cccc(-c2nc3sccn3c2-c2ccnc(NCCN3CCCN(C)S3(=O)=O)n2)c1
inactive: SR leukemia 66.7% | RPMI-8226 leukemia 103% | OVCAR-8 ovarian 98.6% | OVCAR-5 ovarian 102% | OVCAR-4 ovarian 78% | SK-OV-3 ovarian 62.4% | IGROV1 ovarian 72.7% | HS 578T breast 97.5% | NCI/ADR-RES ovarian 84.9% | BT-549 breast 100% | MDA-MB-435 melanoma 57.7% | SW-620 colon 131% | MCF7 breast 106% | HCT-116 colon 78.1% | HCC-2998 colon 114% | KM12 colon 100%

N/C(=N\O)c1ncc(-c2ccc(C(F)(F)F)cc2)c(NC2CCCCCC2)n1
active: SR leukemia -48.8% [100 µM] | RPMI-8226 leukemia -35.7% [100 µM] | OVCAR-5 ovarian -76.5% [100 µM] | OVCAR-4 ovarian -6.06% [100 µM] | SK-OV-3 ovarian -17.8% [100 µM] | IGROV1 ovarian -77.2% [100 µM] | OVCAR-3 ovarian -95% [100 µM] | HS 578T breast -43.3% [100 µM] | NCI/ADR-RES ovarian -61.8% [100 µM] | T-47D breast -57.3% [100 µM] | BT-549 breast -93.2% [100 µM] | MDA-MB-435 melanoma -84.2% [100 µM] | MCF7 breast -92.8% [100 µM] | HCT-116 colon -95.8% [100 µM] | HCC-2998 colon -95.6% [100 µM] | KM12 colon -90.1% [100 µM]

COc1cc2c(cc1OC)-c1cc(OC)c(OC)cc1C(CN(C)C)C2 (stereo not given)
active: OVCAR-4 ovarian -20.7% [100 µM] | SK-OV-3 ovarian 6.96% [100 µM]
inactive: SR leukemia 53.9% [100 µM] | RPMI-8226 leukemia 67.7% [100 µM] | OVCAR-5 ovarian 86% [100 µM] | IGROV1 ovarian 60.7% [100 µM] | OVCAR-3 ovarian 59.9% [100 µM] | HS 578T breast 10.3% [100 µM] | NCI/ADR-RES ovarian 26.9% [100 µM] | T-47D breast 69.3% [100 µM] | BT-549 breast 45.8% [100 µM] | MDA-MB-435 melanoma 63.8% [100 µM] | SW-620 colon 82.4% [100 µM] | MCF7 breast 62% [100 µM] | HCT-116 colon 70.7% [100 µM] | HCC-2998 colon 85.6% [100 µM] | KM12 colon 82.1% [100 µM]

Cc1cc([N+](=O)[O-])c(C)cc1N
inactive: SR leukemia 90.9% | RPMI-8226 leukemia 96.5% | OVCAR-8 ovarian 102% | OVCAR-5 ovarian 116% | SK-OV-3 ovarian 111% | IGROV1 ovarian 96.9% | OVCAR-3 ovarian 104% | HS 578T breast 107% | NCI/ADR-RES ovarian 106% | T-47D breast 111% | BT-549 breast 101% | SW-620 colon 104% | MCF7 breast 90.9% | HCT-116 colon 109% | HCC-2998 colon 102% | KM12 colon 107%

Cc1cc2nc(CN)[nH]c2cc1C
inactive: SR leukemia 97.2% | RPMI-8226 leukemia 96.5% | OVCAR-8 ovarian 106% | OVCAR-5 ovarian 112% | OVCAR-4 ovarian 112% | SK-OV-3 ovarian 104% | IGROV1 ovarian 111% | HS 578T breast 114% | NCI/ADR-RES ovarian 112% | BT-549 breast 101% | MDA-MB-435 melanoma 109% | SW-620 colon 108% | MCF7 breast 96.7% | HCT-116 colon 104% | HCC-2998 colon 106% | KM12 colon 103%

COC(=O)[C@H](Cc1cn(C)cn1)NC(=O)[C@H](CC(C)C)NC(=O)Nc1cc(C(F)(F)F)cc(C(F)(F)F)c1
active: SR leukemia -46.5% [100 µM] | RPMI-8226 leukemia -53.4% [100 µM] | OVCAR-5 ovarian -98.6% [100 µM] | OVCAR-4 ovarian -97% [100 µM] | SK-OV-3 ovarian -100% [100 µM] | IGROV1 ovarian -89.2% [100 µM] | OVCAR-3 ovarian -98.8% [100 µM] | HS 578T breast -17.3% [100 µM] | NCI/ADR-RES ovarian -67.3% [100 µM] | T-47D breast -64.9% [100 µM] | BT-549 breast -95.6% [100 µM] | MDA-MB-435 melanoma -97.1% [100 µM] | SW-620 colon -43.6% [100 µM] | MCF7 breast -86.5% [100 µM] | HCT-116 colon -98% [100 µM] | KM12 colon -95.4% [100 µM]

COc1cc([N+](=O)[O-])cc(OC)c1OC
inactive: SR leukemia 102% | RPMI-8226 leukemia 96% | OVCAR-8 ovarian 109% | OVCAR-5 ovarian 129% | SK-OV-3 ovarian 118% | IGROV1 ovarian 100% | OVCAR-3 ovarian 108% | HS 578T breast 107% | NCI/ADR-RES ovarian 114% | T-47D breast 112% | SW-620 colon 105% | MCF7 breast 96.5% | HCT-116 colon 113% | HCC-2998 colon 107% | KM12 colon 108%

NC(=O)N/N=C\c1ccc([N+](=O)[O-])o1
inactive: SR leukemia 96.1% | RPMI-8226 leukemia 86% | OVCAR-8 ovarian 97.6% | OVCAR-5 ovarian 103% | SK-OV-3 ovarian 114% | IGROV1 ovarian 105% | OVCAR-3 ovarian 109% | HS 578T breast 79.2% | NCI/ADR-RES ovarian 95.1% | T-47D breast 101% | MDA-MB-435 melanoma 102% | SW-620 colon 96.9% | MCF7 breast 94.6% | HCT-116 colon 109% | HCC-2998 colon 104% | KM12 colon 98.1%

Cc1ccc(NC(=O)c2sc3nc4c(cc3c2N)C(=O)CCC4)cc1Cl
inactive: SR leukemia 105% | RPMI-8226 leukemia 105% | OVCAR-8 ovarian 103% | OVCAR-5 ovarian 101% | SK-OV-3 ovarian 114% | IGROV1 ovarian 106% | OVCAR-3 ovarian 113% | HS 578T breast 113% | NCI/ADR-RES ovarian 104% | T-47D breast 105% | BT-549 breast 115% | MDA-MB-435 melanoma 99.2% | MCF7 breast 102% | HCT-116 colon 105% | HCC-2998 colon 103% | KM12 colon 116%

CC(C)(C)c1cc(C[P+](c2ccccc2)(c2ccccc2)c2ccccc2)cc(C(C)(C)C)c1O
inactive: OVCAR-5 ovarian 20.8% | OVCAR-4 ovarian 16.2% | IGROV1 ovarian 12.1% | OVCAR-3 ovarian 13.8% | HS 578T breast 16.2% | NCI/ADR-RES ovarian 73.2% | SW-620 colon 10.6% | HCC-2998 colon 14.6%
active: SR leukemia -22.3% | RPMI-8226 leukemia -35% | SK-OV-3 ovarian -0.717% | T-47D breast -4.23% | BT-549 breast -0.875% | MDA-MB-435 melanoma -38% | MCF7 breast 3.43% | HCT-116 colon 5.83% | KM12 colon -38.6%

C[N+](C)(C)CC(=O)N/N=C\c1ccco1
inactive: SR leukemia 81.2% | RPMI-8226 leukemia 103% | OVCAR-8 ovarian 102% | OVCAR-5 ovarian 97% | SK-OV-3 ovarian 103% | IGROV1 ovarian 104% | OVCAR-3 ovarian 114% | HS 578T breast 99.4% | NCI/ADR-RES ovarian 111% | T-47D breast 97.7% | BT-549 breast 104% | MDA-MB-435 melanoma 107% | SW-620 colon 98.9% | MCF7 breast 88.6% | HCT-116 colon 101% | HCC-2998 colon 110% | KM12 colon 96.8%

Clc1ccc(-c2nc(-c3cccs3)no2)cc1
inactive: SR leukemia 101% | RPMI-8226 leukemia 95.3% | OVCAR-8 ovarian 101% | SK-OV-3 ovarian 99.2% | IGROV1 ovarian 77.1% | OVCAR-3 ovarian 103% | HS 578T breast 99.5% | NCI/ADR-RES ovarian 103% | T-47D breast 56.9% | BT-549 breast 102% | MDA-MB-435 melanoma 107% | SW-620 colon 91% | MCF7 breast 33.7% | HCT-116 colon 97.8% | HCC-2998 colon 102% | KM12 colon 103%

From PubChem BioAssay (NCI)
